Reference: PubChem BioAssay (NCI)
This is part of a sample that, as a whole, favours compounds with a hit. Of some 79,000 tested, about 15% had one in any assay. Activity calls are given as the source filed them. Rule as the data show it: active = growth inhibition above about 70%; inactive = the rest.

What was measured:
[1] = NCI Yeast Anticancer Drug Screen. Data for the rad52 strain (AID 147);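 also: 0% = growth of vehicle-treated control cultures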; conditions: S. cerevisiae rad52 mutant growth inhibition, stronger effect = higher value
How it was run: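 Vehicle-treated cultures served as the reference for growth inhibition of compound-exposed yeast bearing a DNA repair mutation.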

[2] = NCI Yeast Anticancer Drug Screen. Data for the rad50EPP+ strain (AID 151);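 also: 0% = growth of vehicle-treated control cultures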; conditions: S. cerevisiae rad50 mutant strain, stronger effect = higher value
How it was run: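 In this screen, rad50EPP+ yeast were exposed to compounds. Growth inhibition was scored against vehicle-treated controls.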

[3] = NCI Yeast Anticancer Drug Screen. Data for the mgt1 strain (AID 153); conditions: S. cerevisiae mgt1 mutant growth inhibition, stronger effect = higher value
How it was run: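 mgt1 strain exposed; growth vs vehicle control recorded as inhibition.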

[4] = NCI Yeast Anticancer Drug Screen. Data for the rad50 strain (AID 155);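 also: 0% = growth of vehicle-only cultures of the same strain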; conditions: S. cerevisiae rad50 strain growth inhibition, stronger effect = higher value
How it was run: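 Inhibition values express reduced yeast growth in compound-treated cultures relative to vehicle-treated controls.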

[5] = NCI Yeast Anticancer Drug Screen. Data for the mec2-1 strain (AID 157); conditions: S. cerevisiae mec2-1 strain, stronger effect = higher value
How it was run: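 Vehicle-treated cultures served as reference for growth inhibition of compound-exposed mec2-1 yeast.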

[6] = NCI Yeast Anticancer Drug Screen. Data for the sgs1 mgt1 strain (AID 161);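 also: 0% = growth of cultures given vehicle only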; conditions: S. cerevisiae sgs1 mgt1 strain, stronger effect = higher value
How it was run: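 Inhibition of yeast growth, normalised to vehicle-treated controls, is reported for a strain bearing genetic alterations in DNA damage repair.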

[7] = NCI Yeast Anticancer Drug Screen. Data for the CLN2oe strain (AID 163);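 also: 0% = growth of vehicle-only control cultures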; conditions: S. cerevisiae CLN2oe strain, stronger effect = higher value
How it was run: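 Inhibition relative to vehicle-treated yeast is reported. Cells: strain with genetic alteration in cell-cycle control, grown with compound.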

[8] = NCI Yeast Anticancer Drug Screen. Data for the cln2 rad14 strain (AID 165);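 also: 0% = growth equal to vehicle treated cultures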; conditions: S. cerevisiae cln2 rad14 strain, stronger effect = higher value
How it was run: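 Each compound was tested on cln2 rad14 yeast. Inhibition of growth was calculated against vehicle-exposed controls.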

[9] = NCI Yeast Anticancer Drug Screen. Data for the bub3 strain (AID 167); conditions: S. cerevisiae bub3 mutant strain, stronger effect = higher value
How it was run: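 Steps: expose the mutant yeast strain to compound; grow alongside vehicle-treated cultures; measure growth; express inhibition against the vehicle cultures.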

[10] = NCI Yeast Anticancer Drug Screen. Data for the wt2 strain (AID 169);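 also: 0% = growth of vehicle-treated yeast cultures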; conditions: S. cerevisiae wt2 strain growth inhibition, stronger effect = higher value
How it was run: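 Inhibition of yeast growth was determined after compound treatment, normalised to controls receiving only vehicle.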

[11] = NCI Yeast Anticancer Drug Screen. Data for the mlh1 strain (AID 171);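 also: 0% = growth of vehicle-treated control cultures of the same strain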; conditions: S. cerevisiae mlh1 strain growth inhibition, stronger effect = higher value
How it was run: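 Vehicle-normalised growth inhibition of a repair- or checkpoint-altered yeast strain following compound treatment.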

[12] = NCI Yeast Anticancer Drug Screen. Data for the sgs1 strain (AID 173);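 also: 0% = growth of vehicle-only control cultures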; conditions: S. cerevisiae sgs1 mutant, stronger effect = higher value
How it was run: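 Screen format: yeast with repair or checkpoint alterations, compound exposure, growth read relative to vehicle.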

[13] = NCI Yeast Anticancer Drug Screen. Data for the mlh1 rad18 strain (AID 175); conditions: S. cerevisiae mlh1 rad18 strain growth inhibition, stronger effect = higher value
How it was run: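 Vehicle-treated cultures served as the reference for growth inhibition in a yeast strain carrying DNA damage repair alterations exposed to each compound.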

[14] = NCI Yeast Anticancer Drug Screen. Data for the rad18 strain (AID 177); conditions: S. cerevisiae rad18 mutant growth inhibition, stronger effect = higher value
How it was run: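 Test articles were incubated with altered yeast defective in DNA damage repair. Results are given as inhibition of growth versus vehicle.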

[15] = at 5.0 µM (retest, dose inferred, filed as 0.5)
[16] = at 50.0 µM (retest, dose inferred, filed as 5.0)

Measured: growth inhibition

CN(CC(=O)O)c1ccc(/C=C/c2ccnc3ccccc23)cc1
active: [2]; at 100.0 µM 83% | [6]; [16] 80% | [13]; [16] 88% | [14]; at 33.0 µM 78% | [14]; at 100.0 µM 91%
inactive: [1]; at 1.2 µM -3% | [1]; at 3.7 µM -5% | [1]; at 11.0 µM -2% | [1]; at 33.0 µM 13% | [1]; at 100.0 µM 41% | [2]; at 1.2 µM -9% | [2]; at 3.7 µM 3% | [2]; at 11.0 µM 8% | [2]; at 33.0 µM 35% | [3]; at 1.2 µM 0% | [3]; at 3.7 µM 0% | [3]; at 11.0 µM -2% | [3]; at 33.0 µM -2% | [3]; at 100.0 µM 39% | [4]; at 1.2 µM -1% | [4]; at 3.7 µM -1% | [4]; [15] 23% | [4]; at 11.0 µM 2% | [4]; at 33.0 µM 11% | [4]; [16] 24% | [4]; at 50.0 µM 14.7% | [4]; at 100.0 µM 31% | [5]; at 1.2 µM -5% | [5]; at 3.7 µM -4% | [5]; [15] 6% | [5]; at 11.0 µM -5% | [5]; at 33.0 µM -3% | [5]; [16] 12% | [5]; at 50.0 µM 33.5% | [5]; at 100.0 µM 16% | [6]; [15] 5% | [6]; at 50.0 µM 59.2% | [7]; at 1.2 µM -3% | [7]; at 3.7 µM -4% | [7]; at 11.0 µM -9% | [7]; at 33.0 µM -15% | [7]; at 100.0 µM -12% | [8]; [15] -2% | [8]; [16] 22% | [8]; at 50.0 µM -46.4% | [9]; at 1.2 µM -3% | [9]; at 3.7 µM -4% | [9]; [15] 6% | [9]; at 11.0 µM -5% | [9]; at 33.0 µM -8% | [9]; [16] 20% | [9]; at 50.0 µM 51.9% | [9]; at 100.0 µM 12% | [10]; at 1.2 µM -4% | [10]; at 3.7 µM -4% | [10]; at 11.0 µM -5% | [10]; at 33.0 µM -3% | [10]; at 100.0 µM 37% | [11]; at 1.2 µM -1% | [11]; at 3.7 µM 2% | [11]; at 11.0 µM 3% | [11]; at 33.0 µM 7% | [11]; at 100.0 µM 41% | [12]; at 1.2 µM -2% | [12]; at 3.7 µM 0% | [12]; at 11.0 µM 4% | [12]; at 33.0 µM 22% | [12]; at 100.0 µM 65% | [13]; [15] 30% | [13]; at 50.0 µM 50.4% | [14]; at 1.2 µM 1% | [14]; at 3.7 µM 5% | [14]; at 11.0 µM 10%
